Compound activity (PubChem BioAssay)
TDP1 cell CPT – qHTS for Inhibitors of human tyrosyl-DNA phosphodiesterase 1 (TDP1): qHTS in cells in presence of CPT; Potency, µM (top dose mostly 46.2 µM), for the others: top-dose activity change, negative = growth inhibition, actives largely listed as inhibitors; chicken DT40 Tdp1-/-;hTDP1 cells + 20 nM CPT, ATP luminescence, 48 h; AID 686979, 2013; 12% of 420,000 active; also: nearly all actives have a fitted effect of over 55% in size
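Chicken DT40 Tdp1-/- cells complemented with human TDP1, 400 cells/well, exposed to compounds plus 20 nM camptothecin for at least 48 h at 37 C; viability read as ATP content by CellTiter-Glo luminescence.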
KB-V1 MDR tox – qHTS assay for MDR1-selective chemotherapeutics: Primary screen using the drug-selected MDR subline cells KB-V1 | KB-V1 MDR cells viability, CellTiter-Glo, 72 h | 3.4% of 400,000 active | Potency, µM (titrated, usually from 46.1 µM), actives largely listed as cytotoxic | AID 1347076, 2019; also: nearly all actives have a fitted effect of over 60% in size
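KB-V1, DMEM (no phenol red) + 10% FBS; cpd pin-transferred, titration series; 72 h, 37 degrees C; CellTiter-Glo, luminescence. Data normalized, curve-fit.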
KB-3-1 tox – qHTS assay for MDR1-selective chemotherapeutics: Primary screen using the parental adenocarcinoma cell KB-3-1; KB-3-1 viability, CellTiter-Glo ATP luminescence, 72 h; Potency, µM (titrated, usually from 46.1 µM), usual class: cytotoxic; 1.4% of 400,000 active; also: nearly all actives have a fitted effect of over 60% in size
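Cytotoxicity in the drug-sensitive parental line KB-3-1 was scored as loss of CellTiter-Glo luminescence following 72 h incubation with compound. Values come from curve fitting of normalized concentration-response data.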
DT40 TDP1 no CPT – qHTS for Inhibitors of human tyrosyl-DNA phosphodiesterase 1 (TDP1): qHTS in cells in absence of CPT; DT40 Tdp1-/- hTDP1 cells, no CPT, ATP luminescence, 48 h; Potency, µM (highest dose often 46.2 µM), inactives show top-dose activity change, negative = growth inhibition, hits mostly inhibitors; 15% of 420,000 active; also: nearly all actives have a fitted effect of over 55% in size
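Camptothecin absent (DMSO only). Human TDP1-complemented DT40 knockout cells, 400 cells/well, 37 °C for minimum 48 hr; ATP measured via CellTiter-Glo, 30 min dark incubation, luminescence.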
HT1080 IDH1KD tx – qHTS for induction of synthetic lethality in tumor cells producing 2HG: qHTS for the HT-1080-IDH1KD cell line; Potency, µM (titrated, usually from 46.1 µM), without a hit: top-dose activity, negative = toxicity, hits mostly cytotoxic; HT-1080 IDH1 knockdown viability, ATP luminescence, 48 h; 2% of 360,000 active;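 also: 0% = DMSO wells and -100% = cell-free medium wells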
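HT-1080-IDH1KD cells (IDH1 knocked down), 750/well in RPMI with 5% FBS, treated with compound 48 h at 37 degrees C. Viability by CellTiter-Glo luminescence, normalised to DMSO and no-cell wells; concentration-response curves classed.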
HT1080NT lethal – qHTS for induction of synthetic lethality in tumor cells producing 2HG: qHTS for the HT-1080-NT fibrosarcoma cell line; 1.6% of 360,000 active; HT-1080-NT fibrosarcoma viability, CellTiter-Glo ATP luminescence, 48 h; Potency, µM (series often up to 46.1 µM), for the others: at the highest dose activity, negative = less viability, actives largely listed as cytotoxic;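 also: NT is the 2HG producing partner of a matched IDH1 knockdown line; 0% = DMSO-treated cells and -100% = media-only wells without cells; nearly all actives have a fitted effect of over 55% in size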
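HT-1080-NT fibrosarcoma cells (2HG-overproducing), 750 cells/well in RPMI with 5% FBS, dosed after 2 h and incubated 48 h at 37C. CellTiter-Glo luminescence normalized to DMSO and no-cell wells; concentration-response curves fitted and classed.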
Starred values were filed as active, the others as inactive; i = inactive; ? = inconclusive; nt = no result given; [ ] = another dose, or the depositor's remark. Hits are enriched below; roughly 19% of the tested compounds scored in any of these assays. Calls follow the shape of the dose curve; as a rule, active = well fitted curve in the direction sought with a large enough effect; inconclusive = small, poorly fitted or top-dose-only effect, or another doubt; inactive = no such curve, though single readings can be large; an effect the other way counts as inactive or inconclusive. Unless noted, % is scaled to controls: 0 for no effect and ±100 for the full control effect; potency is read from the fitted curve at half-maximal effect.

SMILES	TDP1 cell CPT	KB-V1 MDR tox	KB-3-1 tox	DT40 TDP1 no CPT	HT1080 IDH1KD tx	HT1080NT lethal
CCOc1ccc(OCc2ccc(C(=O)NC(C)C)o2)cc1	?	i	i	?	-4%	0%
c1ccc(-c2cccc(N3CC[C@@]4(CCCNC4)C3)c2)cc1	8.2µM*	nt	nt	6.5µM*	nt	nt
COc1cc(NC(=O)CN2CCN(CC(=O)Nc3ccc(F)cc3)CC2)cc(OC)c1	-27%	nt	nt	-20%	nt	nt
CCOCc1cnc(C)nc1NCC(=O)c1c(C)[nH]c2cc(C)ccc12	?	i	16µM*	-28%	-2%[9.24 µM]	?
CCCOc1ccccc1OCC(=O)N1CCN(S(=O)(=O)c2ccc(Cl)cc2)CC1	-26%	i	i	-13%	-11%	0%[9.24 µM]
O=C1NC[C@@H](CCCCN2C[C@H](Cc3ccccc3)N(CC3CCCCC3)C(=O)C2=O)N(CCc2ccccc2)C1=O	-1%	i	i	-3%	7%	7%
CC1CCCCN1CC(O)COCc1ccc(Cl)cc1 (centres undefined)	0%	i	i	-1%	13%	3%
O=C(CSc1nncn1-c1ccccc1)Nc1ccc(N2CCOCC2)cc1	23µM*	i	i	13µM*	14%	7%
Cc1cccc(C(=O)OCC(=O)NCc2cccs2)c1	?	i	i	-6%	12%	18%
CC(=O)c1ccc(NC(=S)Nc2cccc(Cl)c2C)cc1	-7%	i	i	-30%	-5%	-1%
COc1cc(NC(=O)[C@H]2O[C@@H](n3ccc(N)nc3=O)[C@H](O)[C@@H]2O)cc(OC)c1OC	7%	i	i	9%	17%	23%
CCOC(=O)c1ccccc1NC(=O)N(Cc1ccc(C)cc1)Cc1cccn1-c1nnc(N2CCCC2=O)s1	23µM*	nt	nt	18µM*	nt	nt
O=C(CN1C(=O)S/C(=C/c2ccncc2)C1=O)Nc1ccccc1	23µM*	i	i	?	0%	-5%
CSCCC(NC(=O)c1ccccc1)C(=O)N1CCN(C(=O)c2ccccc2)CC1 (centres undefined)	-24%	i	i	1%	-3%	-3%[9.24 µM]
NC(=O)c1nn(-c2ccccc2)nc1NC(=O)CSc1nnnn1-c1ccc(Cl)cc1	?	i	i	16µM*	-7%	1%
Cc1ccc(SCc2nc(-c3ccc(C(=O)NCc4ccccc4Cl)cc3)oc2C)cc1	8.2µM*	?	i	9.2µM*	nt	nt
O=C(CCN1C(=O)/C(=C/c2ccccc2)SC1=S)NC1CCS(=O)(=O)C1 (centres undefined)	-29%	i	i	-15%	20%	10%
Cc1cc(C)nc(NC(=NCCc2c[nH]c3ccccc23)NC(=O)C(C)(C)C)n1	?	?	?	15µM*	15%	8%
COc1ccc(CNCc2ccc(C)cc2)c(OC)c1	?	i	i	?	-23%	-18%
CCC(C(=O)Nc1nnc2n1CCS2)c1ccccc1 (centres undefined)	-17%	?	i	-14%	nt	nt
O.O.O.O.O.O.O.O=S(=O)([O-])[O-].[Co+2]	-23%	nt	nt	-17%	nt	nt
CCCCN1C(=O)CC(SC2CC(=O)N(CCCC)C2=O)C1=O (centres undefined)	16µM*	i	i	5.8µM*	-3%	-3%
CC1CN(CCCCOc2ccc(Cl)c3ccccc23)CC(C)O1 (centres undefined)	?	i	i	10µM*	?	21µM*
CC(=O)Nc1ccc(-c2ccnc3c2CC(C)(C(=O)NCc2ccc(N4CCN(C)CC4)cc2)O3)cc1 (centres undefined)	-20%	i	i	?	-5%	-26%
Cc1onc(-c2ccccc2)c1C(=O)N/N=C/C(Br)=C/c1ccccc1	6.5µM*	15µM*	?	9.2µM*	-16%	2%
SMILES	TDP1 cell CPT	KB-V1 MDR tox	KB-3-1 tox	DT40 TDP1 no CPT	HT1080 IDH1KD tx	HT1080NT lethal
Cc1cccc(N2C(=O)CC(SC(=Nc3ccccc3)Nc3ccccc3)C2=O)c1 (centres undefined)	?	18µM*	?	?	-23%	-17%
COc1cc(CN2CCN(Cc3ccc(C)cc3)C(CCO)C2)cc(OC)c1O (centres undefined)	21µM*	i	i	?	-3%	-4%
Cc1cc(C(=O)N/N=C/c2ccncc2)c2ccccc2n1	-1%	i	i	-3%	-25%	-3%
COc1ccc(OC)c(/C=C/c2sc3ccccc3[n+]2C)c1	?	i	?	?	nt	nt
CC(C)COC(=O)N(C)C[C@@H]1OCc2cnnn2CCCC(=O)N([C@H](C)CO)C[C@H]1C	-2%	i	?	3%	8%	10%
Cc1cccc(CS(=O)(=O)Cc2ccc(C(=O)NCc3ccc(Cl)cc3)o2)c1	16µM*	nt	nt	23µM*	nt	nt
COc1ccccc1N=C1SC(C(=O)Nc2cccc(Cl)c2Cl)C(N)=C1C(N)=O (centres undefined)	2.9µM*	3.7µM*	?	3.3µM*	?	15µM*
COc1ccc(C(C[N+](=O)[O-])c2c(-c3ccccc3)cc3ccccn23)cc1 (centres undefined)	23µM*	?	?	18µM*	-2%	-28%
